Most compounds without a hit are left out; they make up all but 19% or so of the library.
HT1080NT lethal – qHTS for induction of synthetic lethality in tumor cells producing 2HG: qHTS for the HT-1080-NT fibrosarcoma cell line. HT-1080-NT fibrosarcoma viability, CellTiter-Glo ATP luminescence, 48 h. AID 686970, 2013. Potency, µM (doses to about 46.1 µM), for inactives: at the top dose activity, negative = less viability, actives largely listed as cytotoxic. 1.6% of 360,000 active;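 note: NT is the 2HG producing partner of a matched IDH1 knockdown line; potency is the fitted concentration of half-maximal effect; 0% = DMSO-treated cells and -100% = media-only wells without cells; nearly all actives have a fitted effect of over 55% in size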
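HT-1080-NT; 750 cells/well; 5% FBS RPMI; 48 h compound, 37 degrees C; CellTiter-Glo luminescence; curve fitting and curve-class assignment.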
DT40 TDP1 no CPT – qHTS for Inhibitors of human tyrosyl-DNA phosphodiesterase 1 (TDP1): qHTS in cells in absence of CPT; DT40 Tdp1-/- hTDP1 cells, no CPT, ATP luminescence, 48 h; Potency, µM (doses to about 46.2 µM), without a hit: top-dose activity change, negative = growth inhibition, actives largely listed as inhibitors; 15% of 420,000 active; AID 686978, 2013; note: potency is the fitted concentration of half-maximal effect; nearly all actives have a fitted effect of over 55% in size
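Chicken DT40 Tdp1-/- cells stably complemented with human TDP1 were seeded at 400 cells/well with DMSO in place of 20 nM camptothecin. After compound pinning, cells grew at least 48 hr at 37 °C; viability read by CellTiter-Glo luminescence.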
DT40 TDP1 CPT – qHTS for Inhibitors of human tyrosyl-DNA phosphodiesterase 1 (TDP1): qHTS in cells in presence of CPT; chicken DT40 Tdp1-/-;hTDP1 cells + 20 nM CPT, ATP luminescence, 48 h; Potency, µM (titrated, usually from 46.2 µM), without a hit: at the highest dose activity change, negative = growth inhibition, actives largely listed as inhibitors; 12% of 420,000 active; AID 686979, 2013; note: potency is the fitted concentration of half-maximal effect; nearly all actives have a fitted effect of over 55% in size
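Chicken DT40 Tdp1-/- cells stably complemented with human TDP1 were seeded at 400 cells/well in medium containing 20 nM camptothecin, exposed to pin-transferred compounds, and grown at 37 °C for at least 48 hr. Viability was read as ATP luminescence.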
IL-1B inflam inh – qHTS for Inhibitors of Inflammasome Signaling: IL-1-beta AlphaLISA Primary Screen; activity change, % at 57.5 µM; 4.7% of 360,000 active; THP-1 LPS/ATP IL-1B secretion, AlphaLISA, 16 h; stronger effect = lower value; in the data active = activity change below about -50%; inconclusive = mostly about -30% to -49%
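THP-1 cells pretreated 1 hr with compounds (up to 57.5 uM final), then stimulated with LPS (250 ng/mL final) plus ATP (1.25 mM final); secreted IL-1B measured by AlphaLISA after 16 hr, decreased signal indicating inhibition.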
HT1080 IDH1KD tx – qHTS for induction of synthetic lethality in tumor cells producing 2HG: qHTS for the HT-1080-IDH1KD cell line; 2% of 360,000 active; HT-1080 IDH1 knockdown viability, ATP luminescence, 48 h; Potency, µM (titrated, usually from 46.1 µM), for inactives: at the top dose activity, negative = toxicity, usual class: cytotoxic;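 note: potency is the fitted concentration of half-maximal effect; 0% = DMSO wells and -100% = cell-free medium wells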
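In this qHTS, HT-1080 cells depleted of IDH1 are exposed for 48 h at 37 °C to compound titrations. Toxicity is scored from CellTiter-Glo luminescence, with DMSO as full viability and medium alone as none.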
Starred values were filed as active, the others as inactive; [ ] = remark or other dose. Unless noted, calls come from the whole dose curve; as a rule, active = well fitted curve in the direction sought with a large enough effect; inconclusive = small, poorly fitted or top-dose-only effect, or another doubt; inactive = no such curve, though single readings can be large; an effect the other way counts as inactive or inconclusive. Unless noted, % is set by controls: 0 for no effect and ±100 for the full control effect.

For COc1ccc(CNCCC2(Cc3ccccc3)CC(C)N(C)CC2C)cc1OC (stereo unspecified) the results were HT1080NT lethal -26%, DT40 TDP1 no CPT 15µM*, DT40 TDP1 CPT inconclusive, IL-1B inflam inh -61* and HT1080 IDH1KD tx inconclusive.
`Cc1ccc2nc(-c3cccs3)c(Nc3c(C)cccc3C)n2c1` gave DT40 TDP1 no CPT 26µM* and DT40 TDP1 CPT 23µM*.
For CCN(CC)CCN1C(=O)C(=O)/C(=C(/O)c2ccc(S(=O)(=O)N3CCOCC3)cc2)C1c1ccc(C)cc1 (stereo unspecified) the results were HT1080NT lethal 0%, DT40 TDP1 no CPT 0%, DT40 TDP1 CPT 4%, IL-1B inflam inh 4 and HT1080 IDH1KD tx 5%.
CN1CC(=O)N(CC(=O)Nc2cccc3ccccc23)C1=O was read as HT1080NT lethal 3%, DT40 TDP1 no CPT 4%, DT40 TDP1 CPT -6%, IL-1B inflam inh 2 and HT1080 IDH1KD tx 10%.
For CSCCC(NC(=O)c1ccco1)C(=O)N1CC(C)OC(C)C1 (stereo unspecified) the results were HT1080NT lethal 0%, DT40 TDP1 no CPT 2%, DT40 TDP1 CPT -8%, IL-1B inflam inh -20 and HT1080 IDH1KD tx 0%.
C/C=C1\COC(C(=O)NCCN2CCCC2)(C(F)(F)F)C=C1C=C1CCCCC1 (stereo unspecified) was read as HT1080NT lethal -9%, DT40 TDP1 no CPT 21µM*, DT40 TDP1 CPT 18µM*, IL-1B inflam inh -78* and HT1080 IDH1KD tx -13%.
Screening Cc1nc(N)[nH]c(=O)c1CCCNc1ccc(CCCCC2(CCl)OCCO2)cc1 returned HT1080NT lethal inconclusive, DT40 TDP1 no CPT inconclusive, DT40 TDP1 CPT 18µM*, IL-1B inflam inh 28 and HT1080 IDH1KD tx -15%.
`N#Cc1ccc(CSc2ccccn2)c(Cl)c1` gave HT1080NT lethal 12%, DT40 TDP1 no CPT -5%, DT40 TDP1 CPT -18%, IL-1B inflam inh -4 and HT1080 IDH1KD tx 16%.
Screening Cc1cccc(C(=O)NC(C(=O)Nc2nc(-c3ccccn3)cs2)C(C)C)c1 (stereo unspecified) returned HT1080NT lethal -28%, DT40 TDP1 no CPT 12µM*, DT40 TDP1 CPT 13µM*, IL-1B inflam inh 86 and HT1080 IDH1KD tx inconclusive.
CCOc1ccccc1C(=O)NC(C(=O)NCCc1ccccn1)C(C)C (stereo unspecified) was read as HT1080NT lethal -7%, DT40 TDP1 no CPT inconclusive, DT40 TDP1 CPT inconclusive, IL-1B inflam inh -7 and HT1080 IDH1KD tx 10%.
Screening CN(C(=O)c1cccc(C#CC(C)(C)O)c1)C1CCCN(Cc2ccccc2F)C1 (stereo unspecified) returned HT1080NT lethal 0%, DT40 TDP1 no CPT -12%, DT40 TDP1 CPT -16%, IL-1B inflam inh 0 and HT1080 IDH1KD tx 5%.
COc1ccc(NC(=O)c2ccc(CN3CCc4ccccc4C3)cc2)c(OC)c1 was read as HT1080NT lethal 2%, DT40 TDP1 no CPT inconclusive, DT40 TDP1 CPT 23µM*, IL-1B inflam inh -2 and HT1080 IDH1KD tx 8%.
`O=S(=O)(Nc1ncnc2c1oc1ccccc12)c1ccc(Cl)s1` gave HT1080NT lethal -4%, DT40 TDP1 no CPT -27%, DT40 TDP1 CPT -19%, IL-1B inflam inh 43 and HT1080 IDH1KD tx -1%.
`COc1ccc(C=Cc2ccc3ccccc3n2)c(OC)c1` gave HT1080NT lethal -29%, DT40 TDP1 no CPT 23µM*, DT40 TDP1 CPT -28%, IL-1B inflam inh -12 and HT1080 IDH1KD tx inconclusive.
Cc1cc(C)c2c(N)c(C(=O)Nc3ccc([N+](=O)[O-])cc3)sc2n1 was read as HT1080NT lethal 2%, DT40 TDP1 no CPT 18%, DT40 TDP1 CPT 0%, IL-1B inflam inh -11 and HT1080 IDH1KD tx 0%.
Screening COc1cc(C(=O)NCC(=O)N/N=C/c2ccc(-c3ccc([N+](=O)[O-])cc3)o2)cc(OC)c1OC returned HT1080NT lethal -22%, DT40 TDP1 no CPT 21µM*, DT40 TDP1 CPT inconclusive, IL-1B inflam inh inconclusive and HT1080 IDH1KD tx -27%.
Screening COc1cc2sc3ccc(-c4ccc5[nH]ccc5c4)cc3c(=O)c2cc1OC returned HT1080NT lethal 12%, DT40 TDP1 no CPT 5.8µM*, DT40 TDP1 CPT 5.8µM*, IL-1B inflam inh -16 and HT1080 IDH1KD tx -10%.
Screening CNC(=O)c1ccc(=O)n(Cc2cccc(C(F)(F)F)c2)c1 returned HT1080NT lethal 9%, DT40 TDP1 no CPT 3%, DT40 TDP1 CPT 25%, IL-1B inflam inh 4 and HT1080 IDH1KD tx 14%.
`CN(C(=O)COC(=O)c1ccc2c(c1)OCCO2)C1CCCCC1` gave HT1080NT lethal 6%, DT40 TDP1 no CPT 3%, DT40 TDP1 CPT -1%, IL-1B inflam inh 18 and HT1080 IDH1KD tx 2%.
Cc1ccc(SCC(=O)c2c(C)nc3cc(C)ccn23)cc1 was read as HT1080NT lethal 8%, DT40 TDP1 no CPT inconclusive, DT40 TDP1 CPT inconclusive, IL-1B inflam inh 7 and HT1080 IDH1KD tx -7%.
For O=C(COc1ccc(S(=O)(=O)NC2CCCCC2)cc1)N1CCN(c2cccc(Cl)c2)CC1 the results were HT1080NT lethal -3%[9.24 µM], DT40 TDP1 no CPT 16µM*, DT40 TDP1 CPT inconclusive, IL-1B inflam inh -26 and HT1080 IDH1KD tx inconclusive.
For Cc1nn(C)cc1CN1CCOc2ccc(C(C)(O)COc3ccccc3)cc2C1 (stereo unspecified) the results were DT40 TDP1 no CPT -19% and DT40 TDP1 CPT 25%[9.04 µM].
For O=c1c2cc(F)ccc2[nH]c(=S)n1Cc1ccc(F)cc1 the results were HT1080NT lethal -1%, DT40 TDP1 no CPT inconclusive, DT40 TDP1 CPT -27%, IL-1B inflam inh 26 and HT1080 IDH1KD tx -4%.
`Cc1cc(C)c2c(N)c(S(=O)c3ccc(C(C)(C)C)cc3)sc2n1` (stereo unspecified) gave HT1080NT lethal -28%, DT40 TDP1 no CPT inconclusive, DT40 TDP1 CPT inconclusive, IL-1B inflam inh -67* and HT1080 IDH1KD tx -13%.
`C=CCc1c(C)nc(N)[nH]c1=O` gave HT1080NT lethal 9%, DT40 TDP1 no CPT -7%, DT40 TDP1 CPT 3%, IL-1B inflam inh 0 and HT1080 IDH1KD tx -1%.
`CCc1ccccc1NC(=O)c1ccccc1Sc1ccc([N+](=O)[O-])cc1Cl` gave HT1080NT lethal -9%, DT40 TDP1 no CPT inconclusive, DT40 TDP1 CPT inconclusive, IL-1B inflam inh -55* and HT1080 IDH1KD tx inconclusive.
`CCCCc1c(-c2ccc(OC)c(OC)c2)ncn1CCc1ccccc1OC` gave HT1080NT lethal 15µM*, DT40 TDP1 no CPT 5.8µM*, DT40 TDP1 CPT 5.8µM*, IL-1B inflam inh -51* and HT1080 IDH1KD tx 12µM*.
